AmpC no deterg: blocks E. coli AmpC beta-lactamase in detergent-free assay | AmpC nitrocefin hydrolysis, absorbance 480 nm, 0.0001% Triton | Potency, µM (top dose mostly 57.1 µM), without a hit: at the highest dose activity change, negative = inhibition, hits mostly inhibitors | actives 0.52% (n = 330,000);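 note: plate controls were no compound for no effect and no enzyme for full effect; nearly all actives have a fitted effect of over 20% in size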
Target sequence (P00811 whole entry, looked up): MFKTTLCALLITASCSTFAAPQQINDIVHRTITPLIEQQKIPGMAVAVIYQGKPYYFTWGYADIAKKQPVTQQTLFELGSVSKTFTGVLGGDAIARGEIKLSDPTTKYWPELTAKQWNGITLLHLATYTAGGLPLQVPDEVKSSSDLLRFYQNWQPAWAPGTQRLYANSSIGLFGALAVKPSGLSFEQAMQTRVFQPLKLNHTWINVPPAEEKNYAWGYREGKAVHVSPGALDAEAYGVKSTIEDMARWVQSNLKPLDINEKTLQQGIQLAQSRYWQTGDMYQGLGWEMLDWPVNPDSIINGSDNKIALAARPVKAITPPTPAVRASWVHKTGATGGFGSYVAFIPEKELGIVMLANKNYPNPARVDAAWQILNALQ
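20 mM phosphate pH 7.0 + 0.01% (detergent screen) or 0.0001% Triton X-100; 5.3 nM AmpC reagent; cpd preinc 15 min RT; nitrocefin (800 uM stock) to start; A480 q20 s × 4 min; Activity was normalised to no-enzyme and no-compound control wells.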
RE007 growth inh: less growth of the S. pombe RE007 Vpr strain | S. pombe RE007 Vpr strain, BacTiter-Glo ATP luminescence, 24 h | Potency, µM (top dose mostly 92.2 µM), for inactives: at the highest dose activity change, negative = less growth, actives largely listed as inhibitors | actives 0.21% (n = 360,000) | AID 651644; active = well fitted falling curve with a large enough effect; inconclusive = small, poorly fitted or top-dose-only effect; inactive = no such curve, though single readings can be large or run the other way; note: nearly all actives have a fitted effect of over 50% in size
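Fission yeast RE007 carrying one integrated HIV-1 vpr copy, seeded at OD 0.01 in PMG+AL medium with 23 nL pinned compound. Grown 24 h at 30 degrees; viability read by BacTiter-Glo luminescence after 5 min.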
FBPA Giardia inh: Giardia lamblia aldolase inhibition; A8B2U2; purified Giardia FBPA; Potency, µM (highest dose often 59.6 µM), for inactives: at the highest dose activity, negative = inhibition, most hits filed as inhibitors; actives 0.71% (n = 290,000); note: nearly all actives have a fitted effect of over 55% in size
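Giardia FBPA (40 nM reagent) was preincubated 10 min at RT with compound (up to 57.5 uM final), then substrate plus GAPDH/TPI/NAD/arsenate coupling system with diaphorase/resazurin was added; resorufin fluorescence (525/598 nm) was read after 20 min.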
Sm TGR block: inhibitors of Schistosoma mansoni thioredoxin glutathione reductase; Q962Y6; purified TGR, DTNB reduction, TNB absorbance 405 nm; Potency, µM (top dose mostly 114 µM), without a hit: at the top dose activity change, negative = inhibition, usual class: inhibitors; actives 3% (n = 360,000); AID 485364; note: nearly all actives have a fitted effect of over 60% in size
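TGR 20 nM + NADPH 100 uM (dispensed conc.), cpd preinc 15 min RT; start with NADPH (500 uM addition) then DTNB (15 mM addition). Kinetic TNB absorbance, 405 nm filter. Four-parameter Hill fit across titration.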
AmpC inh detg: AmpC beta-lactamase inhibition with detergent present. P00811. AmpC hydrolysis of nitrocefin, absorbance 480 nm, 0.01% Triton. actives 0.041% (n = 370,000). Potency, µM (series often up to 114 µM), for the others: at the highest dose activity change, negative = inhibition, most hits filed as inhibitors;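 note: 0% = no-compound wells and -100% = no-enzyme wells; nearly all actives have a fitted effect of over 25% in size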
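AmpC (5.3 nM in the dispensed reagent) in 20 mM phosphate pH 7.0 with 0.01% (detergent screen) or 0.0001% Triton X-100 was preincubated with compounds for 15 min at room temperature. Nitrocefin was then added from an 800 uM solution, and hydrolysis was followed at 480 nm.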
Active calls of the source: *; ? = inconclusive; . = no result shown; [ ] = another dose, or the depositor's remark. A selection: hits, their analogues and other compounds. The true share with any hit is near 3.4%. Unless noted, calls come from the whole dose curve; as a rule, active = well fitted curve in the direction sought with a large enough effect; inconclusive = small, poorly fitted or top-dose-only effect, or another doubt; inactive = no such curve, though single readings can be large; an effect the other way counts as inactive or inconclusive. Unless noted, % is set by controls: 0 for no effect and ±100 for the full control effect; potency is the fitted concentration of half-maximal effect.

SMILES	AmpC no deterg	RE007 growth inh	FBPA Giardia inh	Sm TGR block	AmpC inh detg
O=C(COc1ccc(Nc2ccccc2)cc1)Nc1ccncc1	-30.8%	-9.8%	.	44.7µM*	?
CCOC(=O)c1cnc(N)nc1C(F)(F)F	-12.7%	4.2%	-0.5%	13.3%	6.9%
CC(=O)NNc1nc(-c2ccc(NC(C)=O)cc2)cs1	-26.5%	19.0%	-10.3%	39.8µM*	-0.1%
Cc1ccc2[nH]c(O)c(N=Nc3ccccc3C)c2c1	-43.0%	29.7%	-19.6%	22.4µM*	-4.4%
CC12CC3CC(C)(C1)CC(C(=O)NC1=NCCS1)(C3)C2	-2.3%	5.62µM*	0.0%	2.9%	-0.4%
CCCCCOc1ccc(C(=O)OC(C)C(=O)NCc2ccco2)cc1 (stereo not given)	25.7%	-0.3%	-0.9%	-3.5%	-8.3%
Cn1c2ccccc2c2c(C(=O)O)cn(C3CCCC3)c(=O)c21	-8.7%	-1.7%	-13.0%	1.5%	?
C/C=C/C=C\C(=O)Nc1cccc(C2=NOC3(C2)C[C@H](C(N)=O)N(C(=O)/C=C/C)C3)c1 (stereo not given in full)	39.0%	5.0%	-3.4%	2.82µM*	-4.0%
COc1ccc(-c2ccn(-c3cccc(F)n3)n2)cc1	-27.4%	-15.8%	-16.9%	28.2µM*	5.0%
O=C(CSc1nc2[nH]c(=O)cc(O)c2s1)Nc1ccc(Cl)c(C(F)(F)F)c1	-44.0%	-4.9%	.	7.6%	0.0%
CC[C@@H](C)[C@@H](O)[C@H](C)C(=O)[C@H](C)/C=C(\C)C[C@H](C)[C@@H]1OC(=O)[C@H]1CC	.	.	6.4%	.	.
COc1ccc(N(CC(=O)NCc2ccco2)S(C)(=O)=O)cc1Cl	-11.2%	4.4%	-0.7%	79.4µM*	-15.4%
O=C1CC(Sc2ccc(Cl)cc2)C(=O)N1c1ccc2c(c1)OCCO2 (stereo not given)	-4.1%	-21.4%	0.8%	3.98µM*	5.3%
CCOC(=O)C1=C(C)Nc2nnnn2C1c1ccccc1Cl (stereo not given)	-5.5%	-1.8%	-9.9%	-16.7%	-9.8%
O=C(CCC1CCCCC1=O)c1ccccc1 (stereo not given)	1.2%	-0.9%	7.1%	7.0%	-15.2%
FC(F)(F)c1ccccc1NC(=S)Nc1cccc(Cl)c1	-7.6%[2.29 µM]	-11.1%	-3.0%	25.1µM*	-0.8%
COCCOC(=O)c1[nH]c2c(c1C)C(=O)CC(c1ccco1)C2 (stereo not given)	-12.0%	-4.4%	-0.8%	44.7µM*	?
COc1cc(C2Oc3ccccc3C=C2[N+](=O)[O-])cc(OC)c1OC (stereo not given)	12.6%	4.9%	-22.2%	31.6µM*	-7.7%
CCn1c(SCC(=O)NCc2ccco2)nnc1-c1cccs1	7.8%	-2.5%	-14.9%	10µM*	-2.6%
COc1ccccc1N1C(=O)NC(=O)/C(=C/c2ccc3c4c(cccc24)CC3)C1=O	-15.1%	-10.6%	?	31.6µM*	-17.4%
COc1cc(/C=N/N2C(=O)CSC2=S)ccc1O	-31.4%	1.5%	-24.4%	5.62µM*	-7.2%
Cn1c(O)c(C(c2ccccn2)c2c(O)n(C)c(=S)n(C)c2=O)c(=O)n(C)c1=S	-42.1%	8.3%	?	22.4µM*	?
Cc1ccc(C(=O)/C=C\C(=O)c2ccc(C)cc2)cc1	-23.2%	3.3%	3.1%	1.78µM*	-6.8%
O=C(/C=C/c1ccco1)NCC1OCCc2ccccc21 (stereo not given)	-11.2%	20.0%	-8.7%	0.501µM*	2.4%
CCN(CC)C(=O)CS(=O)(=O)CC(=O)Nc1cc(OCCOC)c(Cl)cc1Cl	34.6%	-1.3%	-0.2%	35.5µM*	4.9%
N=C1/C(=C\c2ccc(Br)o2)C(=O)N=C2SC(CC(=O)N3CCOCC3)=NN12	-24.4%	-8.6%	-30.0%	-33.3%	-10.7%
N#CSCC(=O)c1cccc2ccccc12	-27.8%	?	-8.5%	31.6µM*	?
CN(c1ccccc1)S(=O)(=O)c1ccc(NC(=O)c2cccs2)cc1	-14.9%[2.29 µM]	0.7%	-3.7%	4.4%	1.5%
COc1ccc(-c2cc(C(=O)N/N=C/c3cccnc3)c3cc(C)cc(C)c3n2)cc1	-16.0%	0.7%	3.1%	-21.3%	-14.1%
COc1ccc(/C=C/C(=O)NCC2COc3ccccc3O2)c(OC)c1 (stereo not given)	-16.7%	-6.7%	?	10.4%	-2.7%

Assay outcomes from PubChem BioAssay.
